# Measured values from the supplement of paper PMC11732987, “Enantioselective OTUD7B fragment discovery through chemoproteomics screening and high-throughput optimisation” (Communications Chemistry, 2025).
# A number with no mark means an inactive call.
# How the values were obtained:
# Experiment in all cases: log2 ratio of Biotin-Ahx-Ub-VS probe labelling (fragment/DMSO); higher = less target engagement (more negative = stronger competition), active = hit call of the paper (q ≤ 0.05, log2 ratio ≤ -1)
# Conditions in all cases: compound concentration: 200 uM; treatment time: 3 h
# [1] = biological target: T1, OTUD6B (UniProt Q8N6M0)
# T1 sequence (whole entry): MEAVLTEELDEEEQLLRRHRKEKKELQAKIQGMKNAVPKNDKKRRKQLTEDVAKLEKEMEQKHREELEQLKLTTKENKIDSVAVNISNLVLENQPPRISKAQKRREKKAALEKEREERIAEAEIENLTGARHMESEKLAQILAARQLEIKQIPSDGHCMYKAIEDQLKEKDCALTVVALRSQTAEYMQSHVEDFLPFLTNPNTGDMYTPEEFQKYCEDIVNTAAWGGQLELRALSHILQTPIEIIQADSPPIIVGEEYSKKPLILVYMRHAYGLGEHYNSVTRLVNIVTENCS
# Procedure, shortened: (§1)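 Values give the average log2 ratio of fragment to vehicle, assessed by unpaired t-test on global-median-normalised Spectronaut label-free quantities. Proteins needed ≥2 unique peptides. HEK293T lysate (495 µg per sample) was treated in triplicate with fragment at 200 µM or vehicle for 3 h and then with Biotin-Ahx-Ub-VS at 0.5 µM final for 1 h. Labelled DUBs were NeutrAvidin-enriched, digested and run by diaPASEF LC-MS/MS.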
# [2] = biological target: T2, OTUD7B (UniProt Q6GQQ9)
# T2 sequence (whole entry): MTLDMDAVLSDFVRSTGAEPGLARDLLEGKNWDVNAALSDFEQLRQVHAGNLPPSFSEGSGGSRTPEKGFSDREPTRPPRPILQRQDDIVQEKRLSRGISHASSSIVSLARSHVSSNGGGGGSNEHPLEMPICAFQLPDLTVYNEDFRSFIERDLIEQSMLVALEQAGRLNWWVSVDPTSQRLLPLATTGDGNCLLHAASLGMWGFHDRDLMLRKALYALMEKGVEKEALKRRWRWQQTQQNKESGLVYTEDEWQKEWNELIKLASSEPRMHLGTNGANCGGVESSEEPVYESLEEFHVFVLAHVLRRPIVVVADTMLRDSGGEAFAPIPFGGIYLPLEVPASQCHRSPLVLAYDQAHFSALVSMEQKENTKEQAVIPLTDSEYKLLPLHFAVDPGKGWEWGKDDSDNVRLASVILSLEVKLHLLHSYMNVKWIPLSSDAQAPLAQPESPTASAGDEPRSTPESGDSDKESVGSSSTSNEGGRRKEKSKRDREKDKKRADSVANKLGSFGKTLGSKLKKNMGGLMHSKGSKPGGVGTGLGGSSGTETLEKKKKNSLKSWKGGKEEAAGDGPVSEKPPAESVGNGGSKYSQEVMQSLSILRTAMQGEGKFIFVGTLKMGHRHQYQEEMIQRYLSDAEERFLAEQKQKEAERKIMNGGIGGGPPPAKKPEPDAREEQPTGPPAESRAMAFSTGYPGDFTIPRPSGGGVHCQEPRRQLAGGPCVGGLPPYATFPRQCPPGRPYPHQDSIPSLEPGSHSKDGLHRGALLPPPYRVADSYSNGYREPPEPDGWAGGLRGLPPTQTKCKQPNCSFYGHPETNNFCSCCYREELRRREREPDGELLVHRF
# Procedure, shortened: as §1
# [3] = biological target: PRPF8 (UniProt Q6P2Q9)
# Procedure, shortened: as §1
# [4] = biological target: T3, PSMD7 (UniProt P51665)
# T3 sequence (whole entry): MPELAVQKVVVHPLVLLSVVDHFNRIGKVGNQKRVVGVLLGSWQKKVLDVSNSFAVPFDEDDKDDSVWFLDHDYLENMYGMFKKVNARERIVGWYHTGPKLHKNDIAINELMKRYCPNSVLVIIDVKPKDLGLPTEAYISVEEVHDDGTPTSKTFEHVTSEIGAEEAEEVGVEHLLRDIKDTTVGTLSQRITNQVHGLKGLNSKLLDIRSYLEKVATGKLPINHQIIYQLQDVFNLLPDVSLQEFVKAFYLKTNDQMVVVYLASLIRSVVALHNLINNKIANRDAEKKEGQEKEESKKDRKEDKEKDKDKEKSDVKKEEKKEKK
# Procedure, shortened: as §1
# [5] = biological target: UCHL1 (UniProt P09936)
# Sequence of UCHL1 (P09936 whole entry, looked up): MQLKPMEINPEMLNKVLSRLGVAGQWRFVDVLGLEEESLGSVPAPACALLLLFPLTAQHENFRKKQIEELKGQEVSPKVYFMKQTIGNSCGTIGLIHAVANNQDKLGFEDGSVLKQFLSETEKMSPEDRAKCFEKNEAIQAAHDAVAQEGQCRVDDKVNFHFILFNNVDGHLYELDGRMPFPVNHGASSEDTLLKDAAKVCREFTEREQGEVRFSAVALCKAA
# Procedure, shortened: as §1
# [6] = biological target: T4, UCHL3 (UniProt P15374)
# T4 sequence (whole entry): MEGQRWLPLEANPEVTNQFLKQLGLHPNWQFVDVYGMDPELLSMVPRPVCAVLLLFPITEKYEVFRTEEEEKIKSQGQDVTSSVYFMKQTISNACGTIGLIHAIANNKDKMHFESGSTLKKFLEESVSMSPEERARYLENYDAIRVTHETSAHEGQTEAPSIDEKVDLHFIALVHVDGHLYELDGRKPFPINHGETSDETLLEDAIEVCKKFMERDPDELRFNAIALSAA
# Procedure, shortened: as §1
# [7] = biological target: T5, UCHL5 (UniProt Q9Y5K5)
# T5 sequence (whole entry): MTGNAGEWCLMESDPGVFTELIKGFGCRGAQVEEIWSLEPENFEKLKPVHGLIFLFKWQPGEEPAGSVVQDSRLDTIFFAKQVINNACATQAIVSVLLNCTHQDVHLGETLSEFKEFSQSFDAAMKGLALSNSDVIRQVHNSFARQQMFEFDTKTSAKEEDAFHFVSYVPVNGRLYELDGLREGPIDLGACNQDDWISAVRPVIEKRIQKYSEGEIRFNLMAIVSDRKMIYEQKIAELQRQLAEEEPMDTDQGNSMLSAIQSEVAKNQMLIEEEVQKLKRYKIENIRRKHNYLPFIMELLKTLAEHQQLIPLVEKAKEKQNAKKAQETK
# Procedure, shortened: as §1
# [8] = biological target: USP10 (UniProt Q14694)
# Sequence of USP10 (Q14694 whole entry): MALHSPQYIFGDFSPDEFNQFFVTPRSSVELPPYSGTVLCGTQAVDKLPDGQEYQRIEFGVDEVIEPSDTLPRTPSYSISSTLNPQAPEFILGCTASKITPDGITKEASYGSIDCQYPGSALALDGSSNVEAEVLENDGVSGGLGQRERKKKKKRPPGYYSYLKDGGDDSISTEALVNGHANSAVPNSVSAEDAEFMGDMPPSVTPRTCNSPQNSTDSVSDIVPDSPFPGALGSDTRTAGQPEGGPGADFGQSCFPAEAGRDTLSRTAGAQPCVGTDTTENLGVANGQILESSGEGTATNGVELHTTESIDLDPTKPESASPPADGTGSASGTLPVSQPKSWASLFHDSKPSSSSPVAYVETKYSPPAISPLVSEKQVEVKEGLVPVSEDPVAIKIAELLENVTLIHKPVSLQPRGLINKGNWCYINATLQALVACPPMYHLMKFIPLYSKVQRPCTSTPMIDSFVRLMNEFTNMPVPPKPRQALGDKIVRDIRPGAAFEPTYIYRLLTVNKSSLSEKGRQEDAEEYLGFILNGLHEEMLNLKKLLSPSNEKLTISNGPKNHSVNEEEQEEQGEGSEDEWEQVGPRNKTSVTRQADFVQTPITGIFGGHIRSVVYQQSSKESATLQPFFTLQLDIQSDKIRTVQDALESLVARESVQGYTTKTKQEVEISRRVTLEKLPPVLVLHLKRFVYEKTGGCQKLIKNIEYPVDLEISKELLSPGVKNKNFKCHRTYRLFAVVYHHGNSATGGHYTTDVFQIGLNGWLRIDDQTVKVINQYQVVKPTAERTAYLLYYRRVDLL
# Procedure, shortened: as §1
# [9] = biological target: T6, USP15 (UniProt Q9Y4E8)
# T6 sequence (whole entry): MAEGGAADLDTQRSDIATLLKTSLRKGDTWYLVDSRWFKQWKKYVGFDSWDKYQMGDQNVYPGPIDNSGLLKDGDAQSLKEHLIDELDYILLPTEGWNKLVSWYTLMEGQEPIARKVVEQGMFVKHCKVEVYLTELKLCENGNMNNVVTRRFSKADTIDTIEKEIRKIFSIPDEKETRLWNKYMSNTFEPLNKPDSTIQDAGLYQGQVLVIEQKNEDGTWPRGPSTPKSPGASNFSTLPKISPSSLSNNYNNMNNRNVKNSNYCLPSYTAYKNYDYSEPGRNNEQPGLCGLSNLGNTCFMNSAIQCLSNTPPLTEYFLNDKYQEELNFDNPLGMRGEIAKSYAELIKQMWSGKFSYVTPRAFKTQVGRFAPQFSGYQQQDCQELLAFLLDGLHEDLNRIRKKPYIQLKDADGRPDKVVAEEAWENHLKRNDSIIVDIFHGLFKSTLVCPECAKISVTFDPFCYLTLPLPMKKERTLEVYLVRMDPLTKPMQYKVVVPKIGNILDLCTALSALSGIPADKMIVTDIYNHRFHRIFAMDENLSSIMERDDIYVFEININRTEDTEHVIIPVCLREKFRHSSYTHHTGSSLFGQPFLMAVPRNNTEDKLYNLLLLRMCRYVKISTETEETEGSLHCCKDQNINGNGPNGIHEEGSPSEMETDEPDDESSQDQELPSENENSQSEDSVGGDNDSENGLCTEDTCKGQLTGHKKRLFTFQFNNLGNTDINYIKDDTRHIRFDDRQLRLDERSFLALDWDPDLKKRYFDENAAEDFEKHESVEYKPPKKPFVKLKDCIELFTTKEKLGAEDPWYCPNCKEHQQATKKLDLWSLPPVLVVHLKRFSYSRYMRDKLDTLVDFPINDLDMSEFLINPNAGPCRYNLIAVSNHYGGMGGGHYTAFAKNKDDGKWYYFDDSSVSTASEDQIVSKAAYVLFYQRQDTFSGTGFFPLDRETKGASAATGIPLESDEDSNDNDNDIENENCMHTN
# Procedure, shortened: as §1
# [10] = biological target: USP16 (UniProt Q9Y5T5)
# Sequence of USP16 (Q9Y5T5 whole entry, looked up): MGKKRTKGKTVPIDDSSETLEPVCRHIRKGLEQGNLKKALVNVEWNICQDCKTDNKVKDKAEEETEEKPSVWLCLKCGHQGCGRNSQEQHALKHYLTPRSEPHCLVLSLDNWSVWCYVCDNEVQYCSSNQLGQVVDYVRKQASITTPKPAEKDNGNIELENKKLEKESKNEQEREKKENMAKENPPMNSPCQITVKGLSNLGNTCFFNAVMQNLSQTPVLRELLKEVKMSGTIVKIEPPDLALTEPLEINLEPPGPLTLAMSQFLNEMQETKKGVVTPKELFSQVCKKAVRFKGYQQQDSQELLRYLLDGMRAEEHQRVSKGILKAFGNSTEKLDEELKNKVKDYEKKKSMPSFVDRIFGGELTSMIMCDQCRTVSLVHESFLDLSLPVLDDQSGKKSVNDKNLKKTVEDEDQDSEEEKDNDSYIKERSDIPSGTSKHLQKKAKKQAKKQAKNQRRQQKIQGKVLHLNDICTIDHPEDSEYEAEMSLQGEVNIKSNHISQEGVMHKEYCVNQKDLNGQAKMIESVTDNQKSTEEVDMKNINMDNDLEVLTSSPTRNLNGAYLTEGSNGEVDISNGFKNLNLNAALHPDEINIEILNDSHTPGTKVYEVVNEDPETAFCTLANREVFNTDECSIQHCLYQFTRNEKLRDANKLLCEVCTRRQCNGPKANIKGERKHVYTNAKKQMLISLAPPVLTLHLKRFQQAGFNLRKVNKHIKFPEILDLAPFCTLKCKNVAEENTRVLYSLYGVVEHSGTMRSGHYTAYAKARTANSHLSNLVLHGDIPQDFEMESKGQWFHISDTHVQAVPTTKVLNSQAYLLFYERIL
# Procedure, shortened: as §1
compound,measurement,setting,value
Cc1cccc(NC(=O)CCl)c1C,log2 ratio of Biotin-Ahx-Ub-VS probe labelling,[1],-0.273
same,log2 ratio of Biotin-Ahx-Ub-VS probe labelling,[2],-0.61
same,log2 ratio of Biotin-Ahx-Ub-VS probe labelling,[3],0.0787
same,log2 ratio of Biotin-Ahx-Ub-VS probe labelling,[4],-0.631
same,log2 ratio of Biotin-Ahx-Ub-VS probe labelling,[5],-0.766
same,log2 ratio of Biotin-Ahx-Ub-VS probe labelling,[6],-1.39 (active)
same,log2 ratio of Biotin-Ahx-Ub-VS probe labelling,[7],-0.0693
same,log2 ratio of Biotin-Ahx-Ub-VS probe labelling,[8],-0.292
same,log2 ratio of Biotin-Ahx-Ub-VS probe labelling,[9],-0.43
same,log2 ratio of Biotin-Ahx-Ub-VS probe labelling,[10],-0.691
